G9a block: inhibitors of human histone lysine methyltransferase G9a; G9a H3K9 monomethylation, AlphaScreen, 2 h; AID 504332; Potency, µM (doses to about 102 µM), hits mostly inhibitors; 8.8% of 350,000 active; Q96KQ7; also: nearly all actives have a fitted effect of over 75% in size
Target sequence (Q96KQ7 913-1193 limits assumed): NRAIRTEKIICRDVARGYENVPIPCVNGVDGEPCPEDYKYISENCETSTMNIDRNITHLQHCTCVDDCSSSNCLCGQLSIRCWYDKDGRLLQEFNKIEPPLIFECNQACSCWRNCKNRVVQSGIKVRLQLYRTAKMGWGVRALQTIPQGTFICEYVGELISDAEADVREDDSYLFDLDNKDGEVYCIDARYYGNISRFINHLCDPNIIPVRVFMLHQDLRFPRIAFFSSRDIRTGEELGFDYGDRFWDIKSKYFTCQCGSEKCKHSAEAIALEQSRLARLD
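Chemiluminescent proximity detection of H3K9 monomethylation, read after 10 min bead incubation in the dark. Reaction: 20 nM G9a, 500 nM biotin-H3K9 peptide, 20 uM SAM cofactor, 2 h, room temperature, following 15 min enzyme-compound preincubation.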
JMJD2A Tudor: JMJD2A Tudor domain (human) inhibition. O75164. AlphaScreen JMJD2A-Tudor / H3K4me3 peptide binding. Potency, µM (series often up to 114 µM), hits mostly inhibitors. 4.4% of 390,000 active. AID 504339; also: nearly all actives have a fitted effect of over 50% in size
Six1-Eya2 inh: inhibitors of human Six1/Eya2 interaction. Q15475+O00167. AlphaScreen GST-Six1/His-Eya2 binding, biochemical; active compounds read low. 0.56% of 360,000 active. activity change, % (concentration not given with the values); in the data active = activity change below about -65%; inconclusive = mostly about -30% to -63%
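Homogeneous AlphaScreen proximity assay pairing GST-Six1 with His-tagged Eya2 (added as 5X mix: 250 nM and 500 nM) in 50 mM Tris pH 8.0, 300 mM NaCl, 1 mM TCEP. Glutathione donor and nickel acceptor beads; 1 h, 37 °C, dark.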
CtBP-E1A inh: inhibitors of CtBP/E1A interaction | AlphaScreen GST-E1A/His-CtBP binding, 1536-well; active compounds read low | AID 651724 | 0.49% of 340,000 active | activity change, % (no concentration beside the values); in the data active = activity change below about -65%; inconclusive = mostly about -30% to -63%
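Steps: dispense buffer (Tris pH 8.0, NaCl 300 mM, TCEP 1 mM, BSA, Tween 20); add 5X protein mix (GST-E1A, His-CtBP, 125 nM each); pin 23 nL compound; 2 h at 37 °C, dark; add 5X beads (50 ug/mL); 1 h; read.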
BAZ2B inh: blocks human BAZ2B; Q9UIF8; AlphaScreen BAZ2B-H3K14Ac peptide displacement; Potency, µM (series often up to 114 µM), most hits filed as inhibitors; 4.4% of 360,000 active; AID 504333; also: nearly all actives have a fitted effect of over 60% in size
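Complex of BAZ2B and biotin-H3K14Ac (50 nM apiece) forms over 30 min at RT, then faces library compounds up to 110 uM for another 30 min; AlphaScreen beads added, 20 min dark incubation, luminescence read.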
HP1b chromo inh: inhibitors of HP1-beta chromodomain binding to methylated histone tails; Potency, µM (series often up to 114 µM), most hits filed as inhibitors; AID 540317; P83916; 0.56% of 390,000 active; AlphaScreen HP1-beta / biotin-H3K9me3 peptide binding; also: nearly all actives have a fitted effect of over 70% in size
Target sequence (P83916 whole entry, looked up): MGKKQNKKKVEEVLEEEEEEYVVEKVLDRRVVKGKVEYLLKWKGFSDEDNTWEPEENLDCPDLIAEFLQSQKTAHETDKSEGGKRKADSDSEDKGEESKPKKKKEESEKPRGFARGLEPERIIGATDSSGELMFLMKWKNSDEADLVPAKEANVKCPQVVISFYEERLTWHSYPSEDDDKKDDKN
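HP1-beta protein (50 nM final) preincubated 30 min at room temperature with biotinylated H3(1-18)K9me3 peptide (50 nM) in PBS pH 7.4, 0.01% Tween-20, then compound added for 30 min. AlphaScreen streptavidin donor/nickel chelate acceptor beads (10 ug/mL final), 30 min dark, luminescence read.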
Hits are given with their value; [ ] = another dose, or the depositor's remark. An excerpt weighted towards active compounds, which were near 10% of everything screened. Unless noted, calls follow the shape of the dose curve; as a rule, active = well fitted inhibition curve with a large enough effect; inconclusive = small, poorly fitted or top-dose-only effect; inactive = no such curve, though single readings can be large or run the other way.

How did CCOc1ccc(C2C(C#N)=C(N)SC(N)=C2C#N)cc1OC do in these assays?
G9a block: 8.91µM; BAZ2B inh: inconclusive

What do the screens show for `CC(C)(CO)NC(=O)Nc1ccc(Cl)c(Cl)c1`?
JMJD2A Tudor: inactive[11.4 µM]; Six1-Eya2 inh: inactive; BAZ2B inh: inactive; HP1b chromo inh: inactive

Results for c1ccc2c(C3=NNC(=NC4CCCCC4)SC3)c[nH]c2c1 ?
G9a block: inconclusive; JMJD2A Tudor: inconclusive; Six1-Eya2 inh: inactive; CtBP-E1A inh: inactive; BAZ2B inh: inconclusive; HP1b chromo inh: inactive

What do the screens show for `Cc1ccc(-c2csc(NC(=O)CSC3=NCCS3)n2)cc1`?
G9a block: inactive; JMJD2A Tudor: inactive; Six1-Eya2 inh: inactive; CtBP-E1A inh: inactive; BAZ2B inh: inactive; HP1b chromo inh: inactive

Results for O=C(CNCc1ccc(Cl)cc1)NCc1ccco1 ?
G9a block: 5.62µM; JMJD2A Tudor: 79.4µM; Six1-Eya2 inh: inactive; CtBP-E1A inh: inactive; BAZ2B inh: 50.1µM; HP1b chromo inh: inconclusive

How did COc1ccc([C@H]2CC(=O)C=C(c3cccc(NC(C)=O)c3)C2)cc1 do in these assays?
G9a block: inactive[0.501 µM]; JMJD2A Tudor: inactive; Six1-Eya2 inh: inactive; CtBP-E1A inh: inactive; BAZ2B inh: inactive; HP1b chromo inh: inactive

How did CCOc1ccc(N=C(NN)c2ccc3ccccc3n2)cc1 do in these assays?
G9a block: 13µM; JMJD2A Tudor: 50µM; Six1-Eya2 inh: inactive; CtBP-E1A inh: inactive; BAZ2B inh: 40µM; HP1b chromo inh: inactive

Results for CCc1nc(Nc2ccccc2O)c2oc3ccccc3c2n1 ?
G9a block: inconclusive; JMJD2A Tudor: inconclusive; Six1-Eya2 inh: inactive; CtBP-E1A inh: inactive; BAZ2B inh: 79µM; HP1b chromo inh: inactive

What do the screens show for `Cc1ccc(COC(=O)c2ccc3c(c2)C(=O)N(CCCN2CCOCC2)C3=O)cc1`?
G9a block: inconclusive; JMJD2A Tudor: inactive; Six1-Eya2 inh: inactive; CtBP-E1A inh: inactive; BAZ2B inh: inactive; HP1b chromo inh: inactive

Results for CCCCCCS(=O)[C@H]1CS(=O)(=O)C[C@@H]1S(=O)CCCCCC (some centres undefined) ?
G9a block: 8.9µM; JMJD2A Tudor: inactive; Six1-Eya2 inh: inactive; CtBP-E1A inh: inactive; BAZ2B inh: inactive; HP1b chromo inh: inactive

How did N#CC(c1nc2ccccc2nc1N1CCCC1)S(=O)(=O)c1cccs1 (centres undefined) do in these assays?
G9a block: 13µM; JMJD2A Tudor: inconclusive; Six1-Eya2 inh: inactive; CtBP-E1A inh: inactive; BAZ2B inh: inactive; HP1b chromo inh: inactive

What do the screens show for `O=C(/C=C/c1ccc(-c2ccccc2)o1)c1ccccc1`?
G9a block: inconclusive; JMJD2A Tudor: inactive; Six1-Eya2 inh: inactive; CtBP-E1A inh: inactive; BAZ2B inh: 35µM; HP1b chromo inh: inconclusive

Results for CCCC(NC(=O)CCc1c(C)c2cc3c(-c4ccccc4)coc3cc2oc1=O)C(=O)O (centres undefined) ?
G9a block: inactive; JMJD2A Tudor: inactive; Six1-Eya2 inh: inactive; CtBP-E1A inh: -68; BAZ2B inh: inactive; HP1b chromo inh: inactive

What do the screens show for `COc1ccccc1NC(=O)CC1Sc2ccc(C(F)(F)F)cc2NC1=O` (centres undefined)?
G9a block: inactive; JMJD2A Tudor: inactive; BAZ2B inh: inactive; HP1b chromo inh: inactive

What do the screens show for `Nn1cc(-c2ccccc2)nc1SCC(=O)Nc1ccc2c(c1)OCO2`?
G9a block: 70.8µM; JMJD2A Tudor: inconclusive; Six1-Eya2 inh: inconclusive; CtBP-E1A inh: inconclusive; BAZ2B inh: inactive; HP1b chromo inh: inactive

What do the screens show for `CCSc1nnc(NC(=O)CSc2nccn2-c2cccc(C)c2C)s1`?
G9a block: inconclusive; JMJD2A Tudor: 25.1µM; Six1-Eya2 inh: inactive; CtBP-E1A inh: inactive; BAZ2B inh: inconclusive; HP1b chromo inh: inconclusive

How did Cc1ccccc1OCc1nnc(SCC(=O)O)n1-c1cccc(Cl)c1 do in these assays?
G9a block: inactive; JMJD2A Tudor: inactive; Six1-Eya2 inh: inactive; CtBP-E1A inh: inactive; BAZ2B inh: inactive; HP1b chromo inh: inactive
